Test results from the supplement of paper PMC10849652.
About 8,800 targets were measured; listed, in parts, are those with a hit and a random draw of the rest. About 0.5% of all pairs of compound and target were hits. A number with no mark means an inactive call.

Columns and labels:
Assay in all cases: log2 fold change, soluble protein after heating vs DMSO (PISA); higher = thermal stabilisation; K562 lysate, 10 uM; active = over 0.2 and 3.5 SD of the protein, either way, in both replicates (recomputed)
erlotinib = compound: C#Cc1cccc(Nc2ncnc3cc(OCCOC)c(OCCOC)cc23)c1 [erlotinib]
Procedure, shortened: (§1)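 Soluble protein was defined as the supernatant remaining after 21,000xg for 90 min, following pooling of heated aliquots and adjustment to 0.5% NP-40 at 4°C. Before that, crude K562 extract at 1 mg/mL protein in PBS pH 7.4 with 1 mM MgCl2 was treated with 10 μM compound for 30 min and heated for 3 min across 48°C-58°C. Quantification used TMTpro 16plex LC-MS/MS with channel sums equalised, and values are log-two fold changes in thermal stability relative to solvent controls from duplicates.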

[1] = compound: C/C(=N\NC(=O)C1=CC(=CC=C1)S(=O)(=O)N2CCOCC2)/C3=C(C=CC(=C3)Cl)O
Procedure, shortened: as §1

[2] = compound: C1=CC(=CC=C1C2=NC3=C(N2)C=C(C=C3)C(=O)N)OC4=CC=C(C=C4)Cl
Procedure, shortened: as §1

[3] = compound: C1=CC2=C(C=CC(=C2)/C=C\3/C(=O)NC(=NCC4=CC=CS4)S3)N=C1
Procedure, shortened: as §1

[4] = compound: C1=CC2=NC=CN=C2C=C1/C=C/3\C(=O)NC(=O)S3
Procedure, shortened: as §1

[5] = compound: C1=CC=C(C=C1)C2=NC(=C(N2)C3=CC=NC=C3)C4=CC(=C(C=C4)Cl)O
Procedure, shortened: as §1

[6] = compound: C1=CC=C2C(=C1)C3=NNC4=CC=CC(=C43)C2=O
Procedure, shortened: as §1

[7] = compound: C1CCN(C1)C(=O)NC2=CC=CC(=C2)NC3=NC=C(C(=N3)NCCC4=CN=CN4)Br
Procedure, shortened: as §1

[8] = compound: C1CN(CCC1(CC2=CC=C(C=C2)Cl)N)C3=NC=NC4=C3C=CN4
Procedure, shortened: as §1

IRAK-1-4 Inhibitor I = compound: C1COCCN1CCN2C3=CC=CC=C3N=C2NC(=O)C4=CC(=CC=C4)[N+](=O)[O-] [IRAK-1-4 Inhibitor I]
Procedure, shortened: as §1

Sequence of UniProt Q96DW6 (Q96DW6 whole entry, looked up): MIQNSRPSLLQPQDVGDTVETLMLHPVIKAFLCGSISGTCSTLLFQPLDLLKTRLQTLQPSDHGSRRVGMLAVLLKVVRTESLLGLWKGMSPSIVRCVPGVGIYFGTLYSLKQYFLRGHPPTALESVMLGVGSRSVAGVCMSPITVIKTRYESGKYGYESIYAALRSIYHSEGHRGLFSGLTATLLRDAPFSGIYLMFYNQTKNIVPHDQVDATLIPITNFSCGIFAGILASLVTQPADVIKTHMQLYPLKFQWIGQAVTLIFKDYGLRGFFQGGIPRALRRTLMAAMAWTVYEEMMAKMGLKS
Sequence of UniProt P31947 (P31947 whole entry, looked up): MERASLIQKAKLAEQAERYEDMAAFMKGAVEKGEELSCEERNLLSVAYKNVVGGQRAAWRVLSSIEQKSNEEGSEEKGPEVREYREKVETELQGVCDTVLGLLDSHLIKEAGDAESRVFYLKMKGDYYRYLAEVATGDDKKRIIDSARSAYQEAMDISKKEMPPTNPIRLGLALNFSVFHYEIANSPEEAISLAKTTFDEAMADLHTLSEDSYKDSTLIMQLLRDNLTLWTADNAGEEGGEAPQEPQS
Sequence of UniProt Q14542 (Q14542 whole entry, looked up): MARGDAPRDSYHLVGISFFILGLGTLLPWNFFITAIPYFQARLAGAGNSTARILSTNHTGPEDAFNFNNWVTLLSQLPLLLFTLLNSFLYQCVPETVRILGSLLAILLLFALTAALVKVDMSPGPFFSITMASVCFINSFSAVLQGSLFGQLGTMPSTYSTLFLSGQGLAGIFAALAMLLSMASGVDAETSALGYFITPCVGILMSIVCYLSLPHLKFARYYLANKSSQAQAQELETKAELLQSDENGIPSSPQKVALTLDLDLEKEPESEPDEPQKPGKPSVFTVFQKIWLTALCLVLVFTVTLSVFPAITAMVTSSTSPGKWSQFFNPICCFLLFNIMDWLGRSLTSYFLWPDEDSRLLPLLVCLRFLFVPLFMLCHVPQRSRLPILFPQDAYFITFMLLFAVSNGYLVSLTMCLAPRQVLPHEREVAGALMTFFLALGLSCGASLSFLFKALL
Sequence of UniProt Q96Q15 (Q96Q15 whole entry, looked up): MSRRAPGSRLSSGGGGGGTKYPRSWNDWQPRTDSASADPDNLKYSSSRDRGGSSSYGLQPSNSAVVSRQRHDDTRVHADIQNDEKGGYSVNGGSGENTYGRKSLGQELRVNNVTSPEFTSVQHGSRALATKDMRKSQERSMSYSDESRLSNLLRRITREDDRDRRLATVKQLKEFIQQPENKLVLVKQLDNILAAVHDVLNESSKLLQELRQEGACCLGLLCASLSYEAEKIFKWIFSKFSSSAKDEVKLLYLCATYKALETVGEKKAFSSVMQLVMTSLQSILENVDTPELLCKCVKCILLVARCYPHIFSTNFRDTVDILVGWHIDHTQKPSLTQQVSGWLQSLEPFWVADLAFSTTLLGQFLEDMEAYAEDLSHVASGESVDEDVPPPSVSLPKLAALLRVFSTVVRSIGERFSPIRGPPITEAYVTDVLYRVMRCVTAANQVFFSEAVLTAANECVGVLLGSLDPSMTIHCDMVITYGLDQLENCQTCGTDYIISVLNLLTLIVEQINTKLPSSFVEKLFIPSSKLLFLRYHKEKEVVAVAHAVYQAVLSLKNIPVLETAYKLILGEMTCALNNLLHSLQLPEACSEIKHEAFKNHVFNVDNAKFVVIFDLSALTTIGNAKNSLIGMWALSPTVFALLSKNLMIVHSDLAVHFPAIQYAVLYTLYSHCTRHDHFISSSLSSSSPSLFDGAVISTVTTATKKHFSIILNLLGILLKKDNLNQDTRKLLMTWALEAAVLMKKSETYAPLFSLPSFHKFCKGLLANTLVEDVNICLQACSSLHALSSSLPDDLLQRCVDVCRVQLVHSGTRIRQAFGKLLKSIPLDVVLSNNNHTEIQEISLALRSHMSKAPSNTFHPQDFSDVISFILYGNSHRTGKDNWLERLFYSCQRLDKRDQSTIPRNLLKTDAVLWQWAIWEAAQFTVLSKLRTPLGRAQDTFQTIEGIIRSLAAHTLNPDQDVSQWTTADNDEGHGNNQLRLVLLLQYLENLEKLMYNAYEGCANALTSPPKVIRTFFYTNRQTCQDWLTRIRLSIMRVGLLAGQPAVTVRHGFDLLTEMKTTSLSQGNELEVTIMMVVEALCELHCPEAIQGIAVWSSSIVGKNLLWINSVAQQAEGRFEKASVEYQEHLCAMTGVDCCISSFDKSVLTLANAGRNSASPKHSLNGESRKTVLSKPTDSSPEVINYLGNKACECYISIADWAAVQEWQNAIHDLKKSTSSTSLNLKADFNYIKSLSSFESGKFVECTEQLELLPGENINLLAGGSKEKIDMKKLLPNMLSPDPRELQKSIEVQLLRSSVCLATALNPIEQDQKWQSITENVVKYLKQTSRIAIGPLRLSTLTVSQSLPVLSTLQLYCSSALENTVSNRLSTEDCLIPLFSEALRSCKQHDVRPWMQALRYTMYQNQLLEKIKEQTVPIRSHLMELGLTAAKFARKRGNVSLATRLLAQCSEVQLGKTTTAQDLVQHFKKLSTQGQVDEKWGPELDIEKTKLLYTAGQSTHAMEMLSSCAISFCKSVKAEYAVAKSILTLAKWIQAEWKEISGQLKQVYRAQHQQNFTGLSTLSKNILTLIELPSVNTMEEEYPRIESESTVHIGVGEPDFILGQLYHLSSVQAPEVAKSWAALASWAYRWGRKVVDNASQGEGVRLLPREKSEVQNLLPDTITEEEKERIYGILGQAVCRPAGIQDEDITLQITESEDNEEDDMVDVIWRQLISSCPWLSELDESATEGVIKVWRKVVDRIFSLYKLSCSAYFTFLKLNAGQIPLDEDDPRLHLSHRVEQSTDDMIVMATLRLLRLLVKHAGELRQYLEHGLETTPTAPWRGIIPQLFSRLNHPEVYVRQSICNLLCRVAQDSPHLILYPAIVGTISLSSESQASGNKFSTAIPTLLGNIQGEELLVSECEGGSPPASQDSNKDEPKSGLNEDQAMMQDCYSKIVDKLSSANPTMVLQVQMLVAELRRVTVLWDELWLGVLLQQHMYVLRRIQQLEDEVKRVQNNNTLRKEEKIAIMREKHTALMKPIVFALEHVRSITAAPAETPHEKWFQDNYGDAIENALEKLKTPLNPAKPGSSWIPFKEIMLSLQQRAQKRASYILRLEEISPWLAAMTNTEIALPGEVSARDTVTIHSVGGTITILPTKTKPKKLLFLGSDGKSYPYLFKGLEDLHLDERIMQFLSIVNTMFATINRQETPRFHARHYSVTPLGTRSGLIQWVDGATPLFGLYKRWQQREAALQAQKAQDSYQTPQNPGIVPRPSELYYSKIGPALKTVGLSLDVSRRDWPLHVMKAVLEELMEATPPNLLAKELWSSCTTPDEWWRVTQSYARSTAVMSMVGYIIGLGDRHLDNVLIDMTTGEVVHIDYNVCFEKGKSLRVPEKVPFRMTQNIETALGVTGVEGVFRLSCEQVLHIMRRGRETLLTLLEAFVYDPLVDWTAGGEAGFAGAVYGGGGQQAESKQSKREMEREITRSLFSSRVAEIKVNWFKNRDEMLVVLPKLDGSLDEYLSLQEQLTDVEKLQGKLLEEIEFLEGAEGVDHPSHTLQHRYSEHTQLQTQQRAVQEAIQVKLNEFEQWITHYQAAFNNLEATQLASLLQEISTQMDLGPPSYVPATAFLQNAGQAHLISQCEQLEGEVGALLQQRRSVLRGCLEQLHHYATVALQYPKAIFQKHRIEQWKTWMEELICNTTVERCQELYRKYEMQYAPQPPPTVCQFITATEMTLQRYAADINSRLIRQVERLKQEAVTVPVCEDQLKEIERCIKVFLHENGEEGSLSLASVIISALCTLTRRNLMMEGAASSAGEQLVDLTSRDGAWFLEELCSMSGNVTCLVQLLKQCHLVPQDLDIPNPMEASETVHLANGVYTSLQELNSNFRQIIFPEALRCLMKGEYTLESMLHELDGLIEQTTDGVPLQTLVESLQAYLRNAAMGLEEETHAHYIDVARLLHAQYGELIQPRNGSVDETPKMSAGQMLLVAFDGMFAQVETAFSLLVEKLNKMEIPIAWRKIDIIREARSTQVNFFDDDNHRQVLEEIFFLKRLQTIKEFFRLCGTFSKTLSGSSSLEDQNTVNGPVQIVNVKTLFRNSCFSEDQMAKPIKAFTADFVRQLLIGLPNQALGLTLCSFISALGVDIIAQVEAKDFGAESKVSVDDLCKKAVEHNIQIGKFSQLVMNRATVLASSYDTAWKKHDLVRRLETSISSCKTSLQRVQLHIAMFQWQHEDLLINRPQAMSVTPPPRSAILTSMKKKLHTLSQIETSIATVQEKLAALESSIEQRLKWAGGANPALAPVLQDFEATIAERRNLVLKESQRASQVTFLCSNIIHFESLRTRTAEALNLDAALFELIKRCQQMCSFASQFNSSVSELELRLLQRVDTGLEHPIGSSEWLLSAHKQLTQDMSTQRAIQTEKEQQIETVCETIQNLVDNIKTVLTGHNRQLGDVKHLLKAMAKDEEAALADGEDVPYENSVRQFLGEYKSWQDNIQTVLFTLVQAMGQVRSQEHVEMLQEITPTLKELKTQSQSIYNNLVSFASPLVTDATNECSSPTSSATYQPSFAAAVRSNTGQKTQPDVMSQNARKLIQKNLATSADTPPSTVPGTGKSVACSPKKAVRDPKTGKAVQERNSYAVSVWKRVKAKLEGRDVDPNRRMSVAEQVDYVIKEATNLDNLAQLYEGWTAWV
Sequence of UniProt Q96DI7 (Q96DI7 whole entry, looked up): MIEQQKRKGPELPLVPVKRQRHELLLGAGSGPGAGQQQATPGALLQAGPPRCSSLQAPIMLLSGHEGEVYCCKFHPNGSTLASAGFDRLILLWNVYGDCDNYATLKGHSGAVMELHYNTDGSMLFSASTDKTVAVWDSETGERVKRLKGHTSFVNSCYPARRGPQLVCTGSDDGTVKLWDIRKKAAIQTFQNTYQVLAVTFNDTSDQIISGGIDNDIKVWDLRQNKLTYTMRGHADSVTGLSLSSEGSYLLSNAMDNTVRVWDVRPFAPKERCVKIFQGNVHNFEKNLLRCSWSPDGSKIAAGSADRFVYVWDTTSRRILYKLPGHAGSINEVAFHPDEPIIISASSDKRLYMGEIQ

Row | Target | log2 fold change (erlotinib) | log2 fold change [1] | log2 fold change [2] | log2 fold change [3] | log2 fold change [4] | log2 fold change [5] | log2 fold change [6] | log2 fold change [7] | log2 fold change [8] | log2 fold change (IRAK-1-4 Inhibitor I)
1 | SKA1 (UniProt Q96BD8) | -0.029 | -0.015 | 0.029 | 0.072 | -0.062 | 0.065 | -0.06 | 0.02 | -0.094 | 0.013
2 | SSB (UniProt E7ERC4) | -0.03 | 0.071 | -0.063 | 0 | 0.02 | 0.015 | -0.142 | 0.089 | 0.01 | -0.043
3 | SFN (UniProt P31947) | 0.013 | -0.239 | -0.006 | -0.053 | -0.002 | -0.004 | 0.025 | 0.012 | -0.064 | -0.03
4 | SRP54 (UniProt P61011) | -0.026 | 0.017 | 0.035 | 0.023 | -0.043 | 0.005 | -0.039 | -0.047 | -0.003 | -0.014
5 | SNRNP40 (UniProt Q96DI7) | 0.025 | 0.046 | -0.03 | -0.031 | -0.031 | 0.009 | 0.011 | 0.02 | -0.004 | 0.01
6 | SNRPD3 (UniProt P62318) | 0.017 | 0.021 | 0.016 | -0.057 | 0.013 | -0.013 | 0.033 | 0.019 | 0.044 | 0.026
7 | STK24 (UniProt B4DR80) | 0.019 | 0.02 | 0.018 | -0.04 | -0.003 | -0.004 | 0.198 | 0.045 | 0.013 | -0.007
8 | SRRT (UniProt Q9BXP5) | 0.039 | 0.023 | -0.005 | 0.041 | 0.004 | 0.022 | -0.03 | -0.005 | -0.011 | 0.004
9 | SMG6 (UniProt Q86US8) | -0.038 | 0.026 | 0.012 | 0.009 | 0.021 | 0 | -0.092 | -0.04 | -0.005 | 0.026
10 | SLC19A1 (UniProt P41440) | -0.032 | -0.024 | 0.049 | -0.04 | -0.025 | -0.001 | -0.017 | -0.023 | 0.023 | 0.033
11 | SPPL2A (UniProt Q8TCT8) | 0.005 | -0.007 | 0.118 | -0.104 | -0.011 | -0.07 | -0.141 | -0.082 | -0.644 (active) | 0.014
12 | SLC30A6 isoform 2 (UniProt Q6NXT4) | -0.014 | 0.031 | -0.012 | -0.08 | 0.069 | 0.008 | -0.212 | -0.005 | -0.059 | 0
13 | SLC25A38 (UniProt Q96DW6) | -0.077 | -0.117 | -0.024 | -0.049 | -0.086 | -0.114 | -0.092 | -0.023 | -0.07 | -0.052
14 | SLU7 (UniProt O95391) | -0.02 | -0.086 | -0.021 | 0.09 | -0.026 | 0.021 | 0.036 | -0.096 | -0.041 | -0.07
15 | SLC27A2 (UniProt O14975) | -0.025 | 0.478 (active) | -0.122 | 0.099 | 0.048 | 0.007 | -0.016 | -0.038 | -0.035 | 0.614 (active)
16 | SKA2 (UniProt Q8WVK7) | -0.006 | -0.058 | 0.014 | -0.011 | -0.042 | 0.001 | -0.081 | -0.006 | -0.019 | -0.056
17 | STARD3 isoform 3 (UniProt Q14849) | -0.014 | 0.104 | -0.022 | -0.085 | -0.078 | -0.003 | 0.107 | -0.085 | 0.133 | 0.047
18 | SMG1 (UniProt Q96Q15) | -0.004 | -0.031 | -0.046 | 0.009 | 0.029 | -0.022 | -0.072 | -0.036 | 0.024 | -0.008
19 | STK25 (UniProt O00506) | 0.037 | -0.04 | -0.038 | 0.021 | 0.012 | 0.031 | 0.317 (active) | 0.052 | -0.022 | -0.001
20 | SPHK1 isoform 2 (UniProt Q9NYA1) | -0.055 | -0.462 | -0.059 | 0.038 | 0.034 | -0.097 | -0.066 | 0.016 | 0.038 | 0.018
21 | SLC29A2 (UniProt Q14542) | -0.147 | 0.016 | -0.04 | 0.013 | -0.028 | -0.033 | 0.018 | 0.018 | 0.085 | 0.102
22 | SQLE (UniProt Q14534) | -0.025 | 0.056 | 0.019 | -0.03 | -0.028 | 0.007 | 0.074 | -0.019 | -0.084 | 0.023
23 | STK4 (UniProt Q13043) | -0.013 | -0.15 | -0.033 | -0.061 | -0.008 | -0.009 | 0.165 | 0.187 | 0.053 | 0.018
24 | STK39 (UniProt Q9UEW8) | 0.006 | 0.08 | -0.001 | -0.014 | -0.03 | 0 | -0.133 | -0.004 | -0.013 | -0.003
25 | SHC1 isoform 6 (UniProt P29353) | 0.029 | -0.024 | 0.05 | 0.035 | 0.04 | 0.011 | -0.043 | -0.005 | 0.001 | 0.012
26 | SORBS3 (UniProt O60504) | -0.01 | 0.028 | 0.021 | 0.018 | -0.054 | -0.092 | 0.057 | 0.09 | 0.129 | 0.088
27 | SPG11 (UniProt Q96JI7) | 0.05 | 0.033 | 0.005 | -0.012 | 0.333 | 0.076 | 0.025 | -0.016 | 0.019 | 0.023
